High-throughput results: PubChem, National Center for Advancing Translational Sciences (NCATS)
Sfp PPTase inh: blocks B. subtilis Sfp PPTase activity. 3.5% of 310,000 active. Potency, µM, for the others: largest response in the series, negative = inhibition, usual class: inhibitors. Biochemical Sfp PPTase activity, qHTS;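 note: the enzyme is Sfp with the accession as filed and its product quenches rhodamine fluorescence; potency is the fitted concentration of half-maximal effect; 0% = enzyme reaction without inhibitor and -100% = no enzyme wells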
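Step 1, compound plus 15 nM Sfp-PPTase, 15 min, room temperature. Step 2, add rhodamine-CoA (5 uM) and BHQ-2-YbbR (12.5 uM). Step 3, read 525/598 nm fluorescence at 0 and 30 min.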
Tau fluor cs: counter-screen for tau fibril formation inhibitors; AID 1463; tau K18 P301L Alexa594 fluorescence, heparin fibrillization; Potency, µM (top dose mostly 57.7 µM), without a hit: at the highest dose activity change, negative = decrease; 0.93% of 280,000 active; note: potency is the fitted concentration of half-maximal effect; % is set by controls: 0 for no effect and ±100 for the full control effect; nearly all actives have a fitted effect of over 55% in size
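Human tau K18 P301L (15 uM unlabeled, 0.24 uM Alexa 594-labeled) in 100 mM sodium acetate pH 7 with 20 uM heparin, 6 hr at 37 C. ThT 30 uM added, 1 hr ambient; Alexa 594 FP and total fluorescence read at 555/632 nm.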
Coupling enz: counter-screen for Giardia aldolase inhibitors: coupling enzyme system; coupling enzyme system counterscreen, AmpLite Red fluorescence; activity change, negative = inhibition, % at 58.2 µM, hits read low; 0.67% of 290,000 active; AID 2472; in the data active = activity change below about -30%; note: % is set by controls: 0 for no effect and ±100 for the full control effect
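Compounds tested against the coupling enzymes alone at 57.5 uM final; readout was AmpLite Red fluorescence (525/598 nm) after 20 min at RT.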
Tau fibril FP: inhibitors of human tau fibril formation | Potency, µM (highest dose often 57.7 µM), for the others: at the top dose activity, negative = inhibition, usual class: inhibitors | P10636 | 0.39% of 280,000 active | AID 1468 | K18 P301L tau heparin fibrillization, Alexa594 FP, 6 h; note: potency is the fitted concentration of half-maximal effect; % is set by controls: 0 for no effect and ±100 for the full control effect; nearly all actives have a fitted effect of over 55% in size
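FP of Alexa 594-tau after heparin (20 uM) induction. Substrate: human K18 P301L, 15 uM unlabeled, 0.24 uM labeled. Buffer 100 mM sodium acetate pH 7. 6 hr, 37 C.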
Tau ThT inhib: blocks human tau fibril formation measured by thioflavin T; recombinant tau K18 P301L (four-repeat tau fragment), heparin-induced fibrillization, ThT fluorescence; Potency, µM (titrated, usually from 57.4 µM), for the others: top-dose activity, negative = inhibition, usual class: inhibitors; 2.1% of 270,000 active; AID 1460; note: potency is the fitted concentration of half-maximal effect; % is set by controls: 0 for no effect and ±100 for the full control effect; nearly all actives have a fitted effect of over 55% in size
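Aggregation was driven by heparin (20 uM final) acting on recombinant tau […] bearing P301L in 100 mM sodium acetate pH 7; fibrils were detected with Thioflavin T.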
Sfp PPTase conf: Sfp phosphopantetheinyl transferase inhibition, confirmation. shares compounds with Sfp PPTase inh. Sfp PPTase enzymatic assay, qHTS titration. Potency, µM (series often up to 114 µM), inactives show at the highest dose activity change, negative = inhibition, most hits filed as inhibitors. 79% of 380 active;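 note: potency is the fitted concentration of half-maximal effect; plate controls were uninhibited Sfp reaction for no effect and no enzyme control for full effect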
Target sequence (Q9F4F7 whole entry, looked up): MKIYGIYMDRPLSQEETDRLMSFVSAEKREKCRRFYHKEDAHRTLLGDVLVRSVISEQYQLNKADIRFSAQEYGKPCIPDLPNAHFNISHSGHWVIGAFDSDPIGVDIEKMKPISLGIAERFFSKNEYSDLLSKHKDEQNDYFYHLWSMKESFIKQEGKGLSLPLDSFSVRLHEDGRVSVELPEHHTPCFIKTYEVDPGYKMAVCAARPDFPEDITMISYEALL
Sfp gel assay: Inhibits B. subtilis Sfp phosphopantetheinylation | shares compounds with Sfp PPTase inh | purified Sfp, gel-based phosphopantetheinylation read-out | Potency, µM, actives largely listed as inhibitors | 20% of 210 active;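 active = potency below 100 µM; inconclusive = dose-dependent response but potency above 100 µM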;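 note: band intensities scaled against SCH202676 control wells before curve fitting; potency is an IC50 for inhibitors of Sfp transfer activity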
CASP1 redox cat: inhibits human caspase-1 in catalase buffer, redox counter-screen. shares compounds with Coupling enz. caspase-1 Ac-WEHD-AFC fluorescence rate, catalase buffer. Potency, µM (highest dose often 57.5 µM), inactives show at the highest dose activity change, negative = inhibition, actives largely listed as inhibitors. 30 tested, under 10 active; active = well fitted inhibition curve with a large enough effect in the main read-out, with a control signal flat; inconclusive = small, poorly fitted or top-dose-only effect, or a change in a side signal; inactive = no such curve, though single readings can be large or run the other way
Target sequence (P29466 120-297 limits assumed): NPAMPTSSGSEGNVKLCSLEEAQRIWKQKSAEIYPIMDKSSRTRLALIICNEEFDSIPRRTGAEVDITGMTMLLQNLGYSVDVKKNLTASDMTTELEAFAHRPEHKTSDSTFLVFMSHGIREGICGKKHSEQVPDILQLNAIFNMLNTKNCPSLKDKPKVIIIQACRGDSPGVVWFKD
Target sequence (P29466 317-404 limits assumed): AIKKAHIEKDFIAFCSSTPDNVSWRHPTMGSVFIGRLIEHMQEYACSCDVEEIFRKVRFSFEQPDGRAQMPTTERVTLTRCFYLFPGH
Casp1 confirm: blocks human caspase-1 activity in concentration-response; shares compounds with Coupling enz; purified caspase-1, fluorogenic substrate cleavage; Potency, µM (highest dose often 57.5 µM), for the others: at the highest dose activity change, negative = inhibition, actives largely listed as inhibitors; 20% of 60 active; active = well fitted inhibition curve with a large enough effect in the main read-out, with a control signal flat; inconclusive = small, poorly fitted or top-dose-only effect, or a change in a side signal; inactive = no such curve, though single readings can be large or run the other way
CASP7 inh CRC: confirmation of allosteric or competitive inhibitors of human caspase-7; 60 tested, under 10 active; shares compounds with Coupling enz; AID 897; recombinant caspase-7, fluorogenic substrate cleavage; Potency, µM (doses to about 57.5 µM), for the others: at the top dose activity change, negative = inhibition, actives largely listed as inhibitors; active = well fitted inhibition curve with a large enough effect in the main read-out, with a control signal flat, not every such curve was filed as active; inconclusive = small, poorly fitted or top-dose-only effect, or a change in a side signal; inactive = no such curve, though single readings can be large or run the other way
Target sequence (P55210 24-198 limits assumed): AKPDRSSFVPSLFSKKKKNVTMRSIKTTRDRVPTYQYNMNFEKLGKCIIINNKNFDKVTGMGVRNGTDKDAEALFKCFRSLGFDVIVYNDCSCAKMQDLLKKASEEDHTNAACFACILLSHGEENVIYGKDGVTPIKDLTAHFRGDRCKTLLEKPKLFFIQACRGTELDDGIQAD
Target sequence (P55210 207-303 limits assumed): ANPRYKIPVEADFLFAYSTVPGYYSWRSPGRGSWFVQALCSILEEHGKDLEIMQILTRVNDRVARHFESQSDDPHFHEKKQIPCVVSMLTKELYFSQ
CASP7 redox cys: caspase-7 inhibition with cysteine present; shares compounds with Coupling enz; caspase-7 enzyme with cysteine, fluorogenic substrate, redox counterscreen; Potency, µM (highest dose often 57.5 µM), for the others: at the highest dose activity change, negative = inhibition, most hits filed as inhibitors; 60 tested, under 10 active; AID 908; active = well fitted inhibition curve with a large enough effect in the main read-out, with a control signal flat; inconclusive = small, poorly fitted or top-dose-only effect, or a change in a side signal; inactive = no such curve, though single readings can be large or run the other way
Casp7 catalase: caspase-7 inhibition with catalase present | shares compounds with Coupling enz | Caspase-7 Ac-DEVD-AFC fluorescence rate, catalase buffer | Potency, µM (doses to about 57.5 µM), for the others: at the highest dose activity, negative = inhibition, actives largely listed as inhibitors | 30 tested, under 10 active; active = well fitted inhibition curve with a large enough effect in the main read-out, with a control signal flat; inconclusive = small, poorly fitted or top-dose-only effect, or a change in a side signal; inactive = no such curve, though single readings can be large or run the other way
CASP1 redox cys: caspase-1 inhibition with cysteine present; Potency, µM (top dose mostly 57.5 µM), for inactives: top-dose activity change, negative = inhibition, actives largely listed as inhibitors; recombinant caspase-1, fluorogenic substrate, cysteine buffer; AID 929; shares compounds with Coupling enz; 60 tested, under 10 active; active = well fitted inhibition curve with a large enough effect in the main read-out, with a control signal flat; inconclusive = small, poorly fitted or top-dose-only effect, or a change in a side signal; inactive = no such curve, though single readings can be large or run the other way
* = called active by the depositor; i = inactive; ? = inconclusive; · = no result shown; ! = a repeat was not active. Compounds with a hit are over-represented: about 5.2% of the library has one in this group of screens. Unless noted, calls come from the whole dose curve; as a rule, active = well fitted curve in the direction sought with a large enough effect; inconclusive = small, poorly fitted or top-dose-only effect, or another doubt; inactive = no such curve, though single readings can be large; an effect the other way counts as inactive or inconclusive.

SMILES	Sfp PPTase inh	Tau fluor cs	Coupling enz	Tau fibril FP	Tau ThT inhib	Sfp PPTase conf	Sfp gel assay	others
COc1cc2c(cc1O)C[C@H]1c3c(cc(OC)c(O)c3-2)CCN1C	-32%	?	-12	?	14µM*	·	·	Casp1 confirm=32µM*;CASP7 inh CRC=-68%;CASP7 redox cys=-4%;CASP1 redox cys=-5%
Clc1ccc(COC(Cn2ccnc2)c2ccc(Cl)cc2Cl)cc1 (stereo not given)	56µM*!	-21%	-1	-4%	?	?	i
CCn1nc(-c2ccccc2)nc2c(=O)n(C)c(=O)nc1-2	22%	-10%	-61*	?	16µM*	·	·	CASP1 redox cat=0.79µM*;Casp1 confirm=1µM*;CASP7 inh CRC=1.6µM*;CASP7 redox cys=-3%;Casp7 catalase=?;CASP1 redox cys=-20%
O=c1[nH]c2ccccc2n1C1CCN(CCCC(c2ccc(F)cc2)c2ccc(F)cc2)CC1	45µM*!	?	-4	-8%	?	42µM*	?
Nc1nc(/C(=C/CC(=O)O)C(=O)NC2C(=O)N3C(C(=O)O)=CCSC23)cs1 (stereo not given)	56µM*	-18%	1	?	-22%	42µM*	?
NC(=O)c1ncn(C2OC(CO)C(O)C2O)n1 (stereo not given)	56µM*	-1%	3	-4%	3%	83µM*	56µM*
C=C(C)[C@H]1CN[C@H](C(=O)O)[C@H]1CC(=O)O	40µM*!	-1%	1	1%	-3%	12%	i
CC[C@]1(O)CC[C@H]2[C@@H]3CCC4=CCCC[C@@H]4[C@H]3CC[C@@]21C	7%	·	·	·	·	·	·
CCOC(=O)[C@]1(C#N)[C@@H]2C=CC(C(C)=O)=CN2[C@@H](C(N)=O)[C@@H]1c1ccsc1	40µM*	-26%	-30	?	32µM*	?	?
Cc1ccc(NC(=O)Cn2c(=O)oc3cc(S(=O)(=O)N4CCCCCC4)ccc32)cc1Cl	·	-10%	·	?	6%	·	·
C[C@]12CC[C@@H]3c4cc(O)c(O)cc4CC[C@H]3[C@@H]1CC[C@@H]2O	4µM*	?	-22	-15%	?	21µM*	6.2µM*
C[C@]12CC[C@@H]3c4ccc(O)c(O)c4CC[C@H]3[C@@H]1CC[C@@H]2O	3.2µM*	?	-47*	?	14µM*	6.6µM*	2.1µM*
O=C1NC(=O)c2c1c1c3ccccc3n3c1c1c2c2ccccc2n1C1CCC3O1	2%	·	2	·	·	·	·
Cc1ccc(F)cc1NC(=O)c1ccc(Cn2nc(N3CCN(c4ccccc4)CC3)ccc2=O)o1	·	-22%	·	8%	?	·	·
c1cc2c(cc1C1OC[C@@H]3C(c4ccc5c(c4)OCO5)OCC13)OCO2 (stereo not given in full)	-4%	-24%	6	-4%	?	·	·
Nc1ccnn1C1CCNCC1	18µM*	-9%	-1	-4%	?	?	i
CC(=O)C(O)C(c1ccccc1)c1c(O)c2ccccc2oc1=O (stereo not given)	9%	·	0	·	·	·	·
c1ccc(CN2CCN(Cc3ccc4ccccc4c3)CC2)cc1	-36%	·	-2	·	·	·	·
CCOC(=O)c1c(/N=C/c2c(O)n(-c3ccccc3F)c(=S)[nH]c2=O)sc2c1CCCC2	13µM*	-16%	-49*	?	22µM*	19µM*	·
O=C(Oc1ccccc1)N1CCC2(CCCN(C(c3ccccc3)c3ccccc3)C2)CC1	-8%	·	0	·	·	·	·
COc1cc2c(cc1OC)-c1c(OC)c(OC)c(C=O)c3c1[C@H](C2)N(C)CC3	-8%	?	-22	?	22µM*	·	·	Casp1 confirm=?;CASP7 inh CRC=-17%;CASP7 redox cys=-4%;CASP1 redox cys=?
O=C1C=CC[C@@H]2[C@H]3CCCN4CCC[C@@H](CN12)[C@@H]34	-7%	0%	0	-4%	-4%	·	·
CO[C@H]1[C@@H](O)CC(OC2[C@@H](O)CC(OC3[C@@H](O)C[C@H](OC4CC[C@@]5(C)C(CCC6C5CC(O)[C@]5(C)[C@H](C7=CC(=O)OC7)CCC65O)C4)O[C@@H]3C)O[C@@H]2C)O[C@@H]1C (stereo not given in full)	-7%	·	·	·	·	·	·
C[N+]1=C(/C=C/Nc2ccccc2)C(C)(C)c2ccccc21	?	-8%	9	-3%	-2%	·	·
